# Screening data (PubChem)
# A selection: hits, their analogues and other compounds. The true share with any hit is near 12%.
# BAZ2B inh: BAZ2B (human) inhibition | Potency, µM (doses to about 114 µM), usual class: inhibitors | 360,000 tested, 4.4% active | AlphaScreen BAZ2B-H3K14Ac peptide displacement; note: nearly all actives have a fitted effect of over 60% in size
#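 AlphaScreen luminescence quantifies BAZ2B engagement of H3K14Ac peptide; the protein and biotinylated peptide are both at 50 nM final, buffer PBS pH 7.4 with 0.01% Tween-20, all steps at room temperature.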
# Sfp PPTase inh: blocks B. subtilis Sfp PPTase activity | Q9F4F7 | Biochemical Sfp PPTase activity, qHTS | Potency, µM, usual class: inhibitors | 310,000 tested, 3.5% active;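 note: the enzyme is Sfp with the accession as filed and its product quenches rhodamine fluorescence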
#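 With Hepes-Na pH 7.6 buffer containing 10 mM MgCl2, Sfp (15 nM) modified BHQ-2-YbbR (12.5 uM) using rhodamine-CoA (5 uM). Two reads 30 minutes apart at 525/598 nm yielded each well's rate.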
# JMJD2A Tudor: JMJD2A Tudor domain (human) inhibition; Potency, µM (top dose mostly 114 µM), most hits filed as inhibitors; AlphaScreen JMJD2A-Tudor / H3K4me3 peptide binding; 390,000 tested, 4.4% active; note: nearly all actives have a fitted effect of over 50% in size
# G9a block: inhibitors of human histone lysine methyltransferase G9a | G9a H3K9 monomethylation, AlphaScreen, 2 h | Potency, µM (doses to about 102 µM), usual class: inhibitors | 350,000 tested, 8.8% active | AID 504332; note: nearly all actives have a fitted effect of over 75% in size
# Target sequence (Q96KQ7 913-1193 limits assumed): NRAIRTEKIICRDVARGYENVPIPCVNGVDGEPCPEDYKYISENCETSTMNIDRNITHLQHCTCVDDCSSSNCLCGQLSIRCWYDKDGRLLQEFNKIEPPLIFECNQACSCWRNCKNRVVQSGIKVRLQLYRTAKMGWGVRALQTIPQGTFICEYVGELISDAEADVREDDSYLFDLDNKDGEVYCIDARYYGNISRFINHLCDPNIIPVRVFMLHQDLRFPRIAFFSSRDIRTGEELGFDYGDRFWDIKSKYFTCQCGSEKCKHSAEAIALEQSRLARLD
#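 AlphaScreen read-out: biotin-H3K9 peptide (500 nM) methylation by 20 nM enzyme with 20 uM SAM, 2 h at room temperature after 15 min compound preincubation; anti-monomethyl H3K9 antibody plus donor/acceptor beads, 10 min dark.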
# HP1b binding inh: blocks HP1-beta chromodomain binding to methylated histone tails. AlphaScreen HP1-beta / biotin-H3K9me3 peptide binding. Potency, µM (titrated, usually from 114 µM), actives largely listed as inhibitors. 390,000 tested, 0.56% active. AID 540317; note: nearly all actives have a fitted effect of over 70% in size
# Target sequence (P83916 whole entry, looked up): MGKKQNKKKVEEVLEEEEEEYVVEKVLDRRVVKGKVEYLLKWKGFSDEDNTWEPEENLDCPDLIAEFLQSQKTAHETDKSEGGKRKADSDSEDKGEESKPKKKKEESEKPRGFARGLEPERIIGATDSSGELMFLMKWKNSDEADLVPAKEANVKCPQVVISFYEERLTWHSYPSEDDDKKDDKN
#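 AlphaScreen: HP1-beta (50 nM) preformed 30 min with biotin-H3(1-18)K9me3 peptide (50 nM) in PBS pH 7.4, 0.01% Tween-20. Compound added for 30 min at RT, then streptavidin donor/nickel chelate acceptor beads (10 ug/mL) for 30 min.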
# A number is an active result; - = inactive; ? = inconclusive; . = no result given; [ ] = another dose, or the depositor's remark. Calls come from the whole dose curve; as a rule, active = well fitted curve in the direction sought with a large enough effect; inconclusive = small, poorly fitted or top-dose-only effect, or another doubt; inactive = no such curve, though single readings can be large; an effect the other way counts as inactive or inconclusive.
SMILES,BAZ2B inh,Sfp PPTase inh,JMJD2A Tudor,G9a block,HP1b binding inh
COc1cc(NC(=O)CSc2ccc(-c3ccco3)nn2)cc(OC)c1,-,28.2µM,-,?,-
Cc1cccc(NC(=O)c2ccccn2)c1C,-,-,7.9µM,?,-
CC(Oc1ccc(Br)cc1)C(=O)Nc1nc(-c2ccccn2)cs1 (stereo unspecified),56.2µM,39.8µM,79.4µM,20µM,-
COC(=O)c1ccc(C(NC(=O)OCc2ccccc2)/C(=C/[C@@H](C)C(=O)NCc2cc(C)on2)c2cccnc2)cc1 (stereo partly specified),.,-,.,.,.
CC[n+]1c(/C=C/C=C/N(C(C)=O)c2ccccc2)sc2ccccc21,28µM,50µM,79µM,-[0.501 µM],-
Cc1ccc(N2C(=O)C3C4C=CC(CNC(=S)N5CCN(c6ccccn6)CC5)(O4)C3C2=O)cc1 (stereo unspecified),-,28µM,?,2.2µM,?
Nc1ccccc1C(=O)/C=C\c1ccc2c(c1)OCO2,.,-,.,.,.
CCCCN(C(=O)Cc1ccc(S(=O)(=O)N2CCOCC2)s1)c1c(N)n(CCCC)c(=O)[nH]c1=O,-,.,-,56µM,-
COc1cc(C(C[N+](=O)[O-])c2c(N)n(C)c(=O)n(C)c2=O)ccc1O (stereo unspecified),-,-,-,50µM,-
O=C(NCc1ccco1)C1CC(c2ccccc2O)=NO1 (stereo unspecified),79.4µM,-,?,.,-
CCOc1ccc(-n2c(-c3ccccc3)c[nH]c2=S)cc1,-,-,?,1.26µM,-
COc1cccc(-n2c(SCc3cccc(C)c3)nc3c([nH]c4ccccc43)c2=O)c1,-,.,-,-,-
Cc1cc(/C=N/n2cnnc2)c(O)c([N+](=O)[O-])c1,?,-,-,-,-
COc1ccc(/C=C2\SC(=S)N(CCC(=O)NC3C=CS(=O)(=O)C3)C2=O)cc1 (stereo unspecified),-,-,-,-,-
O=[N+]([O-])c1ccc(-c2nc(C(Cl)Cl)c3ccccc3n2)cc1,?,-,-,22µM,-
CC(C)c1ccc(NC2CCCN(C(=O)c3ccoc3)C2)cc1 (stereo unspecified),?,-,?,45µM,-
O=S(=O)(c1ccc2ccccc2c1)n1nc(-c2ccco2)nc1NCc1ccc(F)cc1,?,.,-,18µM,-
O=C(O)CCSc1nnc(COc2cccc3ccccc23)n1-c1cccc(Cl)c1,-,-,-,?,-
Cn1cc(C(c2ccccn2)c2cn(C)c3ccccc23)c2ccccc21,35.5µM,-,22.4µM,-[12.7 µM],?
COc1ccc(-c2nc3n(n2)C(c2ccc(OC)c(OC)c2)C(C(=O)Nc2cccnc2)=C(C)N3)cc1 (stereo unspecified),-,.,-,-,-
Cc1ccccc1NC(=O)CCN1CCN(C)CC1,-,-,-,-,-
COc1cc([N+](=O)[O-])ccc1NC(=O)COC(=O)CCS(=O)(=O)c1ccc(C)cc1,-,.,-,-[12.7 µM],-
O=C(COC(=O)c1ccc(Br)o1)Nc1ncc([N+](=O)[O-])s1,?,.,?,3.16µM,-
COc1ccc(CCNC(=O)C(=O)NCC2OCCN2S(=O)(=O)c2ccc3c(c2)OCCO3)cc1 (stereo unspecified),-,-,-,.,-
C[C@H]1Cc2c(-c3ccccc3)nc3c(c2CO1)CN(C(=O)C1CCCCC1)CC3,.,-,.,.,.
SMILES,BAZ2B inh,Sfp PPTase inh,JMJD2A Tudor,G9a block,HP1b binding inh
Cc1cc2c(nc1C)CCCCN2C[C@H](O)CN1CCCc2nc(-c3ccc(Br)cc3)ccc21,.,-,.,.,.
COc1ccc(NC(=O)Nc2cccs2)cc1OC,?,45µM,?,45µM,-
CCOc1ccc(C2=Cc3cc(OC)c(OC)cc3C(=C(Cl)Cl)O2)cc1,?,-,.,7.1µM,.
Cc1ccc(CNC(=O)c2ccc3c(c2)NC(=O)C(CS(=O)(=O)Cc2cccc(F)c2)N3)cc1 (stereo unspecified),-,.,89µM,6.3µM,-
COC(=O)c1ccc(CS(=O)(=O)c2ccc(C)cc2)o1,-,-,-,?,-
Nc1ccc(N2CCOCC2)c(Cl)c1,-,-,-[11.4 µM],?,-
O=C(Nc1nnc(-c2ccc(Cl)s2)o1)C1CC1,.,-,-,-,-
C=CCn1cc(C(C)=O)c(=O)[nH]c1=O,-,-,-,-,-
O=C(Nc1cccc(-c2nc3ccccc3c(=O)o2)c1)c1ccccc1,-,-,25µM,-,?
COc1cc2c(cc1OC)CN(CC(=O)Nc1ccc(C)cc1)CC2,-,-,-,?,-
Clc1cccc(N2CCN(Cc3ccc(Br)o3)CC2)c1,?,-,28µM,6.3µM,?
COc1cc(OC)c2c(C)c(CC(=O)N3CCCCC3)c(=O)oc2c1,-,.,-,-,-
COc1cccc(-n2c(-c3cccc(S(=O)(=O)N(C)C)c3)n[nH]c2=S)c1,.,50µM,8.9µM,2.5µM,-
CC(C)(C)OC(=O)N1CCC[C@H]1C(=O)N/N=C/c1cccc2cccnc12,?,44.7µM,-,-,-
CN1CCC[C@@H](CC2c3ccccc3Sc3ccccc32)C1,.,-,.,-[21.5 µM],.
COc1ccc(NC2CCN(C3CC(=O)N(c4ccc(F)c(Cl)c4)C3=O)CC2)cc1 (stereo unspecified),45µM,-,?,?,?
CCc1ccc(CNC(=O)c2cc(=O)[nH]c3ccc(S(=O)(=O)N4CCCCC4)cc23)cc1,-,.,-,-,-
CCc1ccc(CNC(=O)c2ccc(NC(=O)N3CCSc4ncccc43)cc2)cc1,-,.,-,-,-
Cc1ccccc1CNCc1c(C(=O)O)c(C)n(Cc2ccc(F)cc2Cl)c1C,-,.,-,-,-
Cc1cccc(NNC(=O)C(=O)NNc2cccc(C)c2)c1,-,-,-,?,-
Cc1cc(C)nc(S/C=C/C(=O)c2ccc(F)cc2)n1,-,-,.,-,.
CC1CN(CCS(=O)(=O)c2cc(Cl)ccc2Cl)CC(C)O1 (stereo unspecified),-,-,-,-,-
CCOc1ccc(-c2cc(-c3nc(-c4ccc(OC)c(OC)c4)no3)[nH]n2)cc1,-,.,-,-,-
CCOC(=O)c1oc2ccccc2c1NC(=O)CN1CCN(C)CC1,-,-,-,-,-
CC(=O)N1CCC2(CC1)C/C(=N\NC(=S)Nc1ccc(C)cc1)c1cc(O)ccc1O2,?,-,?,39.8µM,-
